This note sets out measurements from PubChem BioAssay (EPA / NIEHS).

One may read the AC50 as the concentration at which the activity in the assay is half-maximal.

The source made the active and inactive calls. The calls were made as follows: active = hit-call score of the fitted dose curve at least 0.9, where 1 is the maximum; inactive = score below 0.9.

Experiment [1] in a line: BSK_3C_VCAM1: BioMAP Diversity Plus: 3C Assay for Vascular cell adhesion molecule 1 (VCAM1) Biomarker Activity (AID 2282999). To be noted: BioMAP 3C HUVEC, VCAM1 ELISA, cytokine-stimulated; actives raise or lower the signal. In outline:
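Vascular primary endothelium (human umbilical vein) was exposed to chemicals and assayed 24 h later. VCAM-1 levels came from ELISA, with DMSO serving as baseline for bidirectional fitting.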

Experiment [2] is described as follows: BSK_3C_Proliferation: Cell Proliferation Assessment in the BioMAP Diversity Plus: 3C Assay (AID 2283006).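 As to AC50: potency may reflect either rise or fall in cell number versus DMSO.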 To be noted: primary human endothelial cells (HUVEC). The gist of the method: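 Proliferation as total protein: sulforhodamine B (0.1%) stain of TCA-fixed subconfluent human umbilical vein endothelial cells, absorbance 560 nm, 48 h after dosing. Activity fitted in both directions against DMSO baseline.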

Experiment [3] is described as follows: BSK_3C_Vis: BioMAP Diversity Plus: 3C Assay for Morphology Visualization (AID 2283025).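 Also: fitted both ways so gain or loss versus DMSO counts.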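 As to AC50: light microscopy image of cell morphology used as background control.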 The settings on record: primary human endothelial cells (HUVEC). In outline: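 Light-microscopy visualization of HUVEC cultures at 24 h post-treatment, with DMSO as baseline for bidirectional fitting.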
Experiment [4] can be described thus: BSK_BE3C_SRB: Viability Assessment in the BioMAP Diversity Plus: BE3C Assay (AID 2283028).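 As to AC50: fitted both ways so AC50 may mark signal gain or loss versus DMSO.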 To be noted: primary human bronchial epithelial cells. The gist of the method:
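SRB total-protein staining (0.1%, after TCA fixation) of chemically dosed human bronchial epithelial primary cells at 24 h; DMSO serves as the negative control for bidirectional curve fitting.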

Read-out in experiment [5]: Thrombomodulin, THBD (gene 7056)
Put plainly: BSK_3C_Thrombomodulin: BioMAP Diversity Plus: 3C Assay for Thrombomodulin Biomarker Activity (AID 2283029). The settings on record: primary human endothelial cells (HUVEC); actives raise or lower the signal. The gist of the method:
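ELISA measurement of thrombomodulin on HUVEC surface 24 h after chemical dosing; activity fitted in both directions relative to DMSO vehicle.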

Read-out in experiment [6]: Vascular cell adhesion molecule 1 (VCAM1), VCAM1 (gene 7412)
Put plainly: BSK_4H_VCAM1: BioMAP Diversity Plus: 4H Assay for Vascular cell adhesion molecule 1 (VCAM1) Biomarker Activity (AID 2283033).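 As to outcome: cell-surface VCAM-1 protein measured by ELISA.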 To be noted: primary human endothelial cells (HUVEC); actives raise or lower the signal. The gist of the method:
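VCAM-1 ELISA read 24 h after chemical dosing of HUVEC in the BioMAP 4H system, with gain or loss of signal fitted relative to DMSO. Parallel SRB staining (560 nm) checked overt cytotoxicity.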

Read-out in experiment [7]: Interferon-gamma inducible Protein 10 (IP10), CXCL10 (gene 3627)
Put plainly: BSK_BE3C_IP10: BioMAP Diversity Plus: BE3C Assay for Interferon-gamma inducible Protein 10 (IP10) Biomarker Activity (AID 2283034). To be noted: primary human bronchial epithelial cells; actives raise or lower the signal. The gist of the method: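 IP-10 quantified by ELISA in human primary bronchial epithelial cell cultures at 24 hours post-dosing. Gain or loss of signal fitted relative to DMSO; parallel SRB staining assessed overt cytotoxicity.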

Read-out in experiment [8]: Urokinase-type plasminogen activator receptor (uPAR), PLAUR (gene 5329)
Put plainly: BSK_BE3C_uPAR: BioMAP Diversity Plus: BE3C Assay for Urokinase-type plasminogen activator receptor (uPAR) Biomarker Activity (AID 2283039).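 As to outcome: cells exposed to compound for one day before measurement.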 The settings on record: primary human bronchial epithelial cells; actives raise or lower the signal. In outline: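 uPAR levels were measured by ELISA after 24 h compound treatment of primary human bronchial epithelial cells, fitted in both directions relative to DMSO. Parallel SRB staining served as the cytotoxicity read-out.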

Read-out in experiment [9]: Interleukin-6 (IL6), IL6 (gene 3569)
Put plainly: BSK_CASM3C_IL6: BioMAP Diversity Plus: CASM3C Assay for Interleukin-6 (IL6) Biomarker Activity for (AID 2283040). The settings on record: primary human coronary artery smooth muscle cells; actives raise or lower the signal.

Read-out in experiment [10]: E-selectin (Homo sapiens) (UniProt P16581)
Put plainly: BSK_LPS_Eselectin: BioMAP Diversity Plus: LPS Assay for Eselectin Biomarker Activity (AID 2283077). The settings on record: primary human HUVEC with PBMC; actives raise or lower the signal. The gist of the method: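 Dose chemical onto LPS-driven HUVEC/PBMC co-culture; after 24 h, run ELISA for E-selectin; fit up- and down-going responses relative to DMSO control.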

Read-out in experiment [11]: Interleukin-8 (IL8), CXCL8 (gene 3576)
In words: BSK_LPS_IL8: BioMAP Diversity Plus: LPS Assay for Interleukin-8 (IL8) Biomarker Activity (AID 2283078). To be noted: primary human HUVEC with PBMC; actives raise or lower the signal. In outline:
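In this LPS system, chemical-treated human umbilical vein endothelium/PBMC co-cultures were harvested at 24 h for IL-8 ELISA.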

Read-out in experiment [12]: Interleukin-1 alpha (IL1a), IL1A (gene 3552)
Put plainly: BSK_LPS_IL1a: BioMAP Diversity Plus: LPS Assay for Interleukin-1 alpha (IL1a) Biomarker Activity (AID 2283080). The settings on record: primary human HUVEC with PBMC; actives raise or lower the signal. The gist of the method: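 Primary human HUVEC and PBMC co-culture stimulated with LPS is dosed and harvested at 24 h. Both increases and decreases in ELISA-measured IL-1a are scored relative to DMSO.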

A short description of experiment [13]: BSK_LPS_PGE2: BioMAP Diversity Plus: LPS Assay for Prostaglandin E2 (PGE2) Biomarker Activity (AID 2283082). To be noted: primary human HUVEC with PBMC; actives raise or lower the signal. In outline: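 PGE2 release measured by ELISA in an LPS-activated co-culture of human umbilical vein endothelial cells and peripheral blood mononuclear cells, read at 24 h post-dosing. DMSO served as baseline for bidirectional curve fitting.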

Read-out in experiment [14]: Tumor necrosis factor (Homo sapiens) (UniProt P01375)
In words: BSK_LPS_TNFa: BioMAP Diversity Plus: LPS Assay for Tumour Necrosis Factor alpha (TNFa) Biomarker Activity (AID 2283085).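 As to AC50: TNFa protein level quantified by ELISA in the co-culture.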 The settings on record: primary human HUVEC with PBMC; actives raise or lower the signal. The gist of the method: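 TNFa was quantified by ELISA in LPS-activated co-cultures of human endothelial cells and PBMC, 24 h post-dosing. Both increases and decreases versus DMSO were fitted.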

Read-out in the next experiment: CD38, CD38 (gene 952)
In words: BSK_SAg_CD38: BioMAP Diversity Plus: SAg Assay for CD38 Biomarker Activity (AID 2283087). To be noted: primary human HUVEC with PBMC; actives raise or lower the signal. The gist of the method: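 CD38 quantified by ELISA (fluorescence) in a superantigen-activated endothelial cell–PBMC co-culture at 24 h post-dose. Activity fitted in both directions relative to DMSO; parallel SRB and Alamar Blue cytotoxicity read-outs.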

Read-out in the next experiment: CD69, CD69 (gene 969)
Put plainly: BSK_SAg_CD69: BioMAP Diversity Plus: SAg Assay for CD69 Biomarker Activity (AID 2283089).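 As to AC50: cell surface CD69 protein quantified by ELISA with fluorescence detection.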 To be noted: primary human HUVEC with PBMC; actives raise or lower the signal. The gist of the method: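 Primary human vascular co-culture (umbilical vein endothelium with peripheral blood mononuclear cells) exposed to test chemical for 24 h. CD69 levels quantified by fluorescence ELISA; DMSO served as negative control for bidirectional fitting.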

Read-out in experiment [15]: Monocyte Chemoattractant Protein-1 (MCP1), CCL2 (gene 6347)
Put plainly: BSK_SAg_MCP1: BioMAP Diversity Plus: SAg Assay for Monocyte Chemoattractant Protein-1 (MCP1) Biomarker Activity (AID 2283090). To be noted: primary human HUVEC with PBMC; actives raise or lower the signal. The gist of the method: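 Values derive from bidirectional fitting of ELISA-measured MCP1 against DMSO controls. Readings were taken 24 h after dosing human vascular endothelial cells co-cultured with peripheral blood mononuclear cells under superantigen stimulation.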

Read-out in experiment [16]: Monokine induced gamma interferon (MIG), CXCL9 (gene 4283)
Put plainly: BSK_SAg_MIG: BioMAP Diversity Plus: SAg Assay for Monokine induced gamma interferon (MIG) Biomarker Activity (AID 2283092). The settings on record: primary human HUVEC with PBMC; actives raise or lower the signal. In outline:
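Endothelial cells and PBMC were co-cultured, exposed to test chemicals, and sampled 24 h later. MIG was measured by ELISA, and responses were fitted in both directions relative to DMSO.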

Experiment [17] is described as follows: BSK_SAg_PBMCCytotoxicity: PBMC Cytotoxicity Assessment in the BioMAP Diversity Plus: SAg Assay (AID 2283093).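 Also: PBMC viability measured as Alamar Blue reduction fluorescence at 546/580 nm; fitted both ways against DMSO so a hit may be loss or gain of signal.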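 As to AC50: PBMC superantigen activated with SEB plus TSST-1 one hour after compound addition.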 To be noted: primary human HUVEC with PBMC. The gist of the method:
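Alamar Blue reduction (6 h, 546/580 nm) reports PBMC cytotoxicity after 90 h superantigen activation (SEB, TSST-1; 20 ng/mL final each) with 1 h compound pre-treatment. Gain or loss of signal fitted versus DMSO.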

Experiment [18] in a line: BSK_SAg_Proliferation: Cell Proliferation Assessment in the BioMAP Diversity Plus: SAg Assay (AID 2283095).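 Also: relative cell number as total protein by SRB absorbance in sub-confluent culture.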 To be noted: primary human HUVEC with PBMC. The gist of the method:
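Relative cell number in the endothelial cell/PBMC co-culture was quantified at 96 h by SRB staining (0.1% SRB, 10% TCA fixation, read at 560 nm). Curves were fitted in both directions relative to DMSO baseline.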

Sequence of E-selectin (Homo sapiens) (P16581 whole entry, looked up): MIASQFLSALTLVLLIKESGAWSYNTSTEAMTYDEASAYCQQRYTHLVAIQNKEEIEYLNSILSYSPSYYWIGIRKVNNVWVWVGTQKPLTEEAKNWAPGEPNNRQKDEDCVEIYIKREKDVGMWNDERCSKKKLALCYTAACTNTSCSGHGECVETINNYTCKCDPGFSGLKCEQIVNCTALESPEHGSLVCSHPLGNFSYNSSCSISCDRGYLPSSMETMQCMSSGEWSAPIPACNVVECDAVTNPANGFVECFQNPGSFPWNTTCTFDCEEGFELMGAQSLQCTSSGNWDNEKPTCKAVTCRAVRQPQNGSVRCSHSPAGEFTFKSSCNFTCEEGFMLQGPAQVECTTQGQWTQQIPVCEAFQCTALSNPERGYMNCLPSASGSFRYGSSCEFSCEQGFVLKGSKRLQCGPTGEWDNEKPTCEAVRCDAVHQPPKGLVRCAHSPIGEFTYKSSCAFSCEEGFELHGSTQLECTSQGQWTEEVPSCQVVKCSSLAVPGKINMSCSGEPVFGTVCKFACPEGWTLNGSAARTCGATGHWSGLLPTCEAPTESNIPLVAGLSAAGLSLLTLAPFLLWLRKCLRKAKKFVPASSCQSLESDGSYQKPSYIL
Sequence of Tumor necrosis factor (Homo sapiens) (P01375 whole entry, looked up): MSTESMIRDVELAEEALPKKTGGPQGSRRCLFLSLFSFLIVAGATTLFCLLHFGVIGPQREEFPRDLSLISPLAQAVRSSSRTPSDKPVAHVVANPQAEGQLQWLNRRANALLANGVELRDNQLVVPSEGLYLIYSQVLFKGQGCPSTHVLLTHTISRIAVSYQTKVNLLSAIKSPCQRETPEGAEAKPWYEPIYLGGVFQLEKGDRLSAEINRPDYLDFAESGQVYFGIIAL

Turning to `C=CCN(CC=C)C(=O)C(Cl)Cl`, the outcome in [1], in [2], in experiment [3], in [4], in experiment [5] and in experiment [6] was inactive. For the same molecule, the result in experiment [7], in [8], in experiment [9], in experiment [10], in experiment [11] and in experiment [12] was inactive. In addition, the outcome in experiment [13] is “inactive”; in experiment [14], “inactive”; with CD38, CD38 (gene 952), “inactive”; in the experiment with CD69, CD69 (gene 969), “inactive”; in experiment [15], “inactive”; in experiment [16], “inactive”. Moreover, the outcome in experiment [17] and in experiment [18] was inactive.
For `COCC(=O)N(c1c(C)cccc1C)N1CCOC1=O`, the result in experiment [1], in experiment [2], in experiment [3], in experiment [4], in [5] and in [6] was inactive. Besides, the outcome in experiment [7], in [8], in experiment [9], in experiment [10], in experiment [11] and in experiment [12] was inactive. Moreover, the outcome in experiment [13] was “inactive”; in [14], “inactive”; in the experiment with CD38, CD38 (gene 952) it was “inactive”; with CD69, CD69 (gene 969), “inactive”; in [15] it was “inactive”; in [16], “inactive”. In addition, the outcome in experiment [17] and in experiment [18] was inactive.
In the case of `O=[N+]([O-])C=Cc1ccccc1`, the AC50 was 6.25 µM (active) in [1]; 1.37 µM (active) in experiment [2]; 8.8 µM (active) in experiment [3]; 24.3 µM (active) in [4]; 11.5 µM (active) in [6]; 2.48 µM (active) in [7]. Further, the concentration at half-maximal activity (AC50) in experiment [8] was 5.37 µM (active); in experiment [9], 31.3 µM (active); in experiment [10], 15.3 µM (active); in [11], 20 µM (active); in experiment [12], 8.05 µM (active); in experiment [13], 5.81 µM (active). For the same molecule, the AC50 was 9.91 µM (active) in experiment [14]; 24.9 µM (active) with CD38, CD38 (gene 952); 20 µM (active) with CD69, CD69 (gene 969); 20 µM (active) in experiment [15]; 20 µM (active) in [16]; 13 µM (active) in [17]. In addition, the AC50 in [18] is 3.07 µM (active). The outcome in experiment [5] was inactive.
